Bioassay records: PubChem BioAssay, National Center for Advancing Translational Sciences (NCATS)
Most compounds without a hit are left out; they make up all but 3.7% or so of the library.
TCR activator – T cell receptor activation. Potency, µM (series often up to 9.22 µM), hits mostly activators. 330,000 tested, under 10 active. primary human leukocytes, anti-CD3, IL-2 HTRF, 48 h
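1) Mix primary human leukocytes, a-CD3 beads and compound. 2) Incubate 48 hr. 3) Add HTRF IL-2 reagents (a-IL-2-K, a-IL-2-d2).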
PLK1 PBD block – inhibitors of human PLK1 polo-box domain binding. P53350. Plk1 PBD binding of FITC phosphopeptide, fluorescence polarization. Potency, µM, actives largely listed as inhibitors. actives 2.8% (n = 360,000). AID 720504; note: series mostly up to about 57 µM; nearly all actives have a fitted effect of over 65% in size
Target sequence (P53350 whole entry, looked up, the tested form may be a part): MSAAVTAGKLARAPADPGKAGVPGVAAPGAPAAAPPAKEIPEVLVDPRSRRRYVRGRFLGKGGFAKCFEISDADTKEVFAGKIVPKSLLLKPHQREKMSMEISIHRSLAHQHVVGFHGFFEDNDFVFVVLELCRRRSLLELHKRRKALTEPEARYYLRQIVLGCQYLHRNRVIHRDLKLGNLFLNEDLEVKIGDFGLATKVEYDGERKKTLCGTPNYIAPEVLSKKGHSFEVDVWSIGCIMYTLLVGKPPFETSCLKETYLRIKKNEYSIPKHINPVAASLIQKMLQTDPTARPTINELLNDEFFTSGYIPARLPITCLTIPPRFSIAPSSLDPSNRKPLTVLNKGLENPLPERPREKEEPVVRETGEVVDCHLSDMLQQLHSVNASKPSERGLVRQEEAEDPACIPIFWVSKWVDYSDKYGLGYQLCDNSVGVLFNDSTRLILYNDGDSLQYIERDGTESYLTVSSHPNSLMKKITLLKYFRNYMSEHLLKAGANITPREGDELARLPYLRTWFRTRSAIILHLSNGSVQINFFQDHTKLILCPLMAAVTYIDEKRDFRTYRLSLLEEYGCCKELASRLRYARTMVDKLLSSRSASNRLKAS
PI5P4K alpha inh – inhibitors of human PI5P4K alpha. max response, %. P48426. PI5P4Kalpha enzyme, ADP-Glo luminescence, 60 min; hits give low values. actives 1.2% (n = 330,000); active = max response of -50% or lower; inconclusive = between -30% and -50%; inactive = -30% or higher; note: value at the top dose of about 77 µM
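Human PI5P4Kalpha with substrate in 0.038 M HEPES pH 7.4, 0.28 mM EGTA, 0.1% CHAPS, 5% DMSO; reaction started with 5 microM ATP (final), 60 min at room temperature. ADP formed read by ADP-Glo luminescence.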
FEN1 inhibitor – blocks human flap endonuclease 1. Recombinant FEN1 flap cleavage, fluorescence, 15 min. Potency, µM (highest dose often 114 µM), most hits filed as inhibitors. actives 0.35% (n = 390,000); note: nearly all actives have a fitted effect of over 65% in size
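Quantitative HTS format: each compound was titrated, incubated with 10 nM nuclease for 15 min at room temperature, then challenged with flap substrate at 50 nM final. Signal change over 15 min gave concentration–effect curves.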
VDR inhibitor – inhibitors of human vitamin D receptor. P11473. VDR-SRC2-3 peptide fluorescence polarization, 2 h. Potency, µM, most hits filed as inhibitors. actives 0.93% (n = 400,000). AID 504847
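Two reagent solutions held at 4 deg C in the dark were dispensed, compounds pinned at 23 nl, and the mixture incubated 2 h at room temperature. Read-out: fluorescence polarization of VDR–SRC2-3 peptide binding.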
WRN inhibitor – WRN helicase (human) inhibition | Q14191 | Potency, µM (top dose mostly 114 µM), hits mostly inhibitors | WRN helicase unwinding, fluorescent forked duplex, kinetic | AID 651768 | actives 0.46% (n = 360,000); note: nearly all actives have a fitted effect of over 55% in size
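Kinetic red-fluorescence monitoring (525/598 nm) tracks WRN helicase activity after 100 nM fluorophore-quencher forked duplex and 2 mM ATP are added to 20 nM enzyme pretreated 15 min at room temperature with compound.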
ADP-Glo interf – interferes with ADP-Glo detection without enzyme present; ADP-Glo detection counter-screen, luciferase luminescence, no enzyme; 1,100 tested, under 10 active; Potency, µM (highest dose often 76.9 µM), actives largely listed as inhibitors; shares compounds with PI5P4K alpha inh; AID 743285
Of the large screens only hits and unclear results are named; the others gave an inactive call (follow-up assays come after a bar, where shown). Unless noted, calls come from the whole dose curve; as a rule, active = well fitted curve in the direction sought with a large enough effect; inconclusive = small, poorly fitted or top-dose-only effect, or another doubt; inactive = no such curve, though single readings can be large; an effect the other way counts as inactive or inconclusive.

CCN1CCN(c2cc(C)c3cc(NC(=O)/C=C/c4ccc(C)cc4)ccc3n2)CC1	none (no result: TCR activator, PLK1 PBD block, PI5P4K alpha inh, WRN inhibitor)
N#CC(=C=[N-])C1=C(C#N)C(c2ccccc2F)C([n+]2ccccc2)C(O)(C2CC2)N1 (stereo unspecified)	none (no result: PI5P4K alpha inh)
COc1ccc(S(=O)(=O)N2CCN(c3nc(-c4cccs4)nc4ccccc34)CC2)cc1	none (no result: TCR activator, PLK1 PBD block, PI5P4K alpha inh, WRN inhibitor)
O=C(CNC(=O)c1ccco1)N=Nc1c(O)n(CCc2ccccc2)c2ccccc12	none
O=c1cc(CSc2nnc(-c3cccs3)n2Cc2ccccc2)nc2sc3ccccc3n12	PI5P4K alpha inh -51 | ADP-Glo interf inactive
CCOC(=O)c1ccc(N(C(=O)c2ccccc2)c2ccccc2)cc1	none (no result: TCR activator, PLK1 PBD block, PI5P4K alpha inh, VDR inhibitor, WRN inhibitor)
Cc1ccc(NC2Sc3ccccc3NC2=O)cc1 (stereo unspecified)	PLK1 PBD block 9.5µM, PI5P4K alpha inh -63, VDR inhibitor 11µM | ADP-Glo interf inactive
CCCCn1c(N)c(N(CC(C)C)C(=O)c2cc(-c3ccco3)nc3ccccc23)c(=O)[nH]c1=O	PI5P4K alpha inh -59 | ADP-Glo interf inactive
COc1ccc(N2CCN(C(=O)Cc3ccc(S(=O)(=O)N4CCOCC4)s3)CC2)cc1	PLK1 PBD block inconclusive, PI5P4K alpha inh -71, WRN inhibitor inconclusive | ADP-Glo interf inactive
Cn1c(=O)c2[nH]c(-c3ccc(S(=O)(=O)O)cc3)nc2n(C)c1=O	PI5P4K alpha inh -54 | ADP-Glo interf inactive
CCCCNC(=O)CCC1N=C2c3ccccc3N=C(SCC(=O)NCCc3ccc(OC)c(OC)c3)N2C1=O (stereo unspecified)	none (no result: TCR activator, PLK1 PBD block, PI5P4K alpha inh, WRN inhibitor)
Cc1noc(C)c1CCC(=O)N1CCCC(CCC(=O)NCc2ccc(F)c(F)c2)C1 (stereo unspecified)	PI5P4K alpha inh -61, FEN1 inhibitor inconclusive | ADP-Glo interf inactive
NC(=O)c1c(NC(=O)CN2CCCC2)sc2c1CCCC2	PLK1 PBD block 3µM, PI5P4K alpha inh -53, VDR inhibitor inconclusive | ADP-Glo interf inactive
CCCCC1=CC2=C(c3ccco3)C(=O)C(C)(OC(=O)c3ccc(OC)cc3)C(=O)C2=CN1Cc1ccccc1 (stereo unspecified)	PI5P4K alpha inh -71, VDR inhibitor inconclusive | ADP-Glo interf inactive
NNc1nc(C(F)(F)F)nc2ccccc12	none
CC(=O)Nc1ccc2c(c1)c1ccccc1n2C(C)=O	VDR inhibitor inconclusive
Cc1cccc(-n2c(SCC(N)=O)nc3c(c2=O)C2(CCCC2)Cc2ccccc2-3)c1	PI5P4K alpha inh -56 | ADP-Glo interf inactive
CN1CCN(C(c2ccccc2)c2ccc(Cl)cc2)CC1 (stereo unspecified)	PI5P4K alpha inh -52 | ADP-Glo interf inactive
S=C(NCc1ccco1)NCc1ccco1	PLK1 PBD block 6µM, PI5P4K alpha inh -76, VDR inhibitor inconclusive | ADP-Glo interf inactive
O=C(O)C(c1ccccc1)N1C(=O)/C(=C/c2cccs2)SC1=S (stereo unspecified)	PLK1 PBD block inconclusive
O=C(COc1ccccc1Cl)Nc1ccccc1C(=O)Nc1cccc(C(=O)O)c1	none
Cc1nc2cc(C(=O)NCCC3=CCCCC3)ccc2n1-c1ccc(Br)cc1	none (no result: TCR activator, PLK1 PBD block, PI5P4K alpha inh, WRN inhibitor)
Cc1ccc(-c2csc(Nc3ccc(S(N)(=O)=O)cc3)n2)o1	PLK1 PBD block inconclusive, PI5P4K alpha inh -65 | ADP-Glo interf inactive
COC(=O)[C@H](CCSC)NC(=O)c1cccnc1SC	none
NC(=O)c1c(NC(=O)c2ccccc2)sc2c1CCC2	PLK1 PBD block inconclusive, PI5P4K alpha inh -51, VDR inhibitor inconclusive | ADP-Glo interf inactive
O=C(CSc1c2c(nc3cc(Cl)ccc13)CCCC2)NCCN1CCOCC1	VDR inhibitor inconclusive (no result: TCR activator)
O=C(Nc1sc2c(c1C(=O)O)CCCC2)c1ccccc1Cl	none
CCN(CC)c1nn2c(=O)c(C(=O)NCCc3cccc(C)c3)cnc2s1	none (no result: TCR activator, PLK1 PBD block, PI5P4K alpha inh, WRN inhibitor)
O=C(Nc1sc2c(c1C(=O)O)CCC2)c1ccccc1Cl	PI5P4K alpha inh -59 (no result: TCR activator) | ADP-Glo interf inactive
O=C(NCc1ccco1)c1ccc([N+](=O)[O-])o1	PLK1 PBD block inconclusive, PI5P4K alpha inh -63, WRN inhibitor inconclusive | ADP-Glo interf inactive
Cc1cccc(N2CCN(C(=O)CCNS(=O)(=O)c3ccc4c(c3)CCN4C(=O)C3CC3)CC2C)c1 (stereo unspecified)	none (no result: TCR activator, PLK1 PBD block, PI5P4K alpha inh, WRN inhibitor)
